# TTR transcr act: TTR transcription activation, primary screen | SH-SY5Y TTR promoter Gaussia luciferase, luminescence; 100% = recombinant luciferase protein wells | activation, % at 16.7 µM | 1.3% of 92,000 active | AID 1117267;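 active means activation above the mean of all tested compounds plus 3 SD, cut at about 9.5% in these data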;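 further: cells exposed to compounds for one day before reading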
# TTR inh HuH7: counter-screen for TTR activators: TTR transcription inhibitors in HuH7 cells; AID 1117279; 4% of 1,100 active; HuH7 TTR promoter-Gaussia luciferase reporter, luminescence; inhibition, % at 16.7 µM; shares compounds with TTR transcr act;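 active means average inhibition above the solvent-only control wells' mean plus 3 SD, cut at about 15% in these data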;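 further: inhibitors lower well luminescence so higher value means more inhibition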
# TTR act confirm: human TTR transcription activation, confirmation. shares compounds with TTR transcr act. SHSY5Y TTR promoter Gaussia luciferase, luminescence; 100% = purified Lucia enzyme wells, no cells. activation, % at 16.7 µM. 1,100 tested, under 10 active;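 active means mean activation above a set limit taken from the earlier primary screen, cut at about 11% in these data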
# Numbers stand for hits; i = inactive. This excerpt belongs to a sample that is enriched for hits.
SMILES,TTR transcr act,others
COc1cc(C(=O)N2CCCCC2c2cc(C(=O)Nc3ccccc3Cl)no2)cc(OC)c1C (stereo not given),i,
C[C@@H]1Cc2cc(O)c(O)c(O)c2C(=O)O1,i,
CC(NC(=O)Cn1nc(C(F)(F)F)c2c1CCC2)c1ccccc1 (stereo not given),i,
CNc1cccc(-c2c(OC)cccc2OC)n1,i,
C/C(=N\NC(=O)c1ccc(NS(=O)(=O)c2cccs2)cc1)c1ccc2c(c1)OCO2,i,
CC1CCc2c(sc3ncnc(N4CCOCC4)c23)C1 (stereo not given),i,
O=C(CSc1cccc[n+]1[O-])Nc1cc2c(cc1Cl)C(=O)c1ccccc1C2=O,i,
CCOC(=O)C(Cc1ccc(O)c([N+](=O)[O-])c1)N1C(=O)c2ccccc2C1=O (stereo not given),i,
Cc1ccc(C)c(NCCCCCCCC(=O)O)c1,i,
Oc1ccc(Nc2ncnc3c2oc2ccccc23)cc1,i,
COc1cc(SC)ccc1C(=O)NCc1ccc(C)cc1,i,
CC(C)CN1CCC(=O)N(CCN=[N+]=[N-])CC1,i,
COc1ccc(S[C@]2(C(=O)N3CCOCC3)CC(=O)N[C@@H]2c2ccc(OC)cc2)cc1,i,
COC(=O)C(CCCCNC(=O)OCc1ccccc1)NC(=O)CN (stereo not given),i,
C#CCOCCOCCOCCNc1nc(N2CCN(C(=O)[C@H](CCCCN)n3cc([C@@H](N)CC(C)C)nn3)CC2)nc(N2CCN(C(=O)[C@H](Cc3cc4ccccc4[nH]3)n3cc([C@@H](N)CC(C)C)nn3)CC2)n1,i,
O=C(O)c1ccc(-n2nnnc2SCc2ccccc2F)cc1,i,
CCOc1ncccc1C(=O)N(CCC(C)C)c1c(N)n(Cc2ccccc2)c(=O)[nH]c1=O,17,TTR inh HuH7=i;TTR act confirm=i
Cc1nc(-c2cc(C#N)c(=O)[nH]c2C)cs1,16,TTR inh HuH7=i;TTR act confirm=i
COCCN(C(=O)CCC(=O)Nc1ccccn1)C(C(=O)NC(C)C)c1ccc(C)cc1 (stereo not given),i,
CCOC(=O)[C@]12CCCC=C1N(Cc1ccccc1)C(=O)[C@H](CC(=O)NCc1ccc(OC)c(OC)c1)C2,i,
CCc1nc2c(OCCn3cccc3)cccn2c1N(C)C(=O)C1CC1,i,
COc1cc(C2NC(=O)NC(C)=C2C(=O)OC2CCCC(C)C2)cc(Br)c1O (stereo not given),10.7,TTR inh HuH7=i;TTR act confirm=i
CCOC(=O)c1cc(N2CCCCC2)nc2ccccc12,i,
COC(=O)[C@]12C[C@H](CC(=O)NCCC(C)C)C(=O)N(Cc3ccc(Cl)cc3Cl)C1=C[C@H](C1CCCC1)O[C@@H]2C,i,
NC(=O)c1cc(S(=O)(=O)Nc2ccc(OC(F)(F)F)cc2)cs1,i,
SMILES,TTR transcr act,others
Cc1ccc(C(=O)Nc2cc3c(oc2=O)CCCC3=O)cc1,28,TTR inh HuH7=i;TTR act confirm=i
COc1ccc(Cl)cc1NC(=O)c1cc(-c2ccccc2)on1,12,TTR inh HuH7=i;TTR act confirm=i
CCC(O)c1nc2ccccc2n1CCc1ccccc1 (stereo not given),i,
Cc1ccc([C@H]2C[C@]34CN(Cc5ccccc5)S(=O)(=O)[C@H]3C[C@H]2O4)cc1,i,
Cc1cccc(C)c1NC(=O)COC(=O)c1cc(=O)[nH]c2ccccc12,i,
CC1CCN(C(=O)c2cc3ccccc3cc2O)CC1,i,
COc1ccc(C(=O)NCCNc2ccc([N+](=O)[O-])cc2)cc1,i,
c1cc2ccn(CC3CC3)c2cc1-c1ccc2ccn(CC3CC3)c2c1,i,
COC(C)(C)[C@H](O)COc1c2ccoc2cc2oc(=O)ccc12,13,TTR inh HuH7=i;TTR act confirm=i
COc1ccc(N2CCN(C(=O)c3ccncc3)CC2)cc1,i,
COc1ccc(CCN(CC(=O)NC2CCCC2)C(=O)Cn2nnc(-c3ccc(C)o3)n2)cc1OC,i,
Cc1cccc(Cn2cc(COC(=O)NCCc3ccccc3)nn2)c1,i,
CCOc1cc(C2NC(=O)NC(C)=C2C(=O)OC(C)CC)cc(Br)c1O (stereo not given),i,
CN(C)CC(=O)Nc1ccc2c(c1)[C@H]1C[C@H](CC(=O)NCc3ccc4c(c3)OCO4)O[C@H](CO)[C@H]1O2,i,
CC(C)[C@@H]1Cc2[nH][nH]c(=O)c2[C@H](c2ccc(F)cc2)O1,i,
CCC[C@H]1[C@@H](NC(=O)C2CCOC2)CC[C@@]23CCCN2C(=O)CCC[C@@H]13 (stereo not given in full),i,
CCOC(=O)N1CCN(C(=O)C[C@H]2C(=O)N(Cc3ccc(OC)cc3)C3=CCCC[C@@]32C(=O)OCC)CC1,i,
O=[N+]([O-])c1ccc(N/N=C2/CCCCC2c2ccccn2)cc1 (stereo not given),i,
COc1cccc(NC(=O)Nc2c(-c3ccc(C)cc3)nc3ncccn23)c1,i,
CCCCn1nc2cc(C(=O)NCc3cc(C(F)(F)F)cc(C(F)(F)F)c3)ccc2c1OCC,i,
CCC[C@H]1[C@@H](OC(=O)NCc2cccc(Cl)c2)CC[C@@]23CCCN2C(=O)CCC[C@@H]13,i,
CCCOc1ccc(C(C)=O)cc1Cc1c(O)nc(SC)[nH]c1=O,i,
CCC(C)c1ccc(NC(=O)C2CCCN(c3ncccn3)C2)cc1 (stereo not given),i,
CCOC(=O)N/N=C\c1sccc1C,i,
Cc1cc([N+](=O)[O-])nn1CC(=O)Nc1ccc(F)cc1,i,
SMILES,TTR transcr act,others
COC(=O)[C@@]12CCCCN1[C@H](c1ccc(SC3CCCCC3)cc1)[C@@H]1C(=O)N(C)C(=O)[C@@H]12,17,TTR inh HuH7=i;TTR act confirm=i
Clc1cccc(Nc2nc(N3CCOCC3)nc(N3CCOCC3)n2)c1,i,
O=C(c1ccc2c(c1)OCO2)N1CCN(c2ccccc2)CC1,i,
COC(=O)[C@H](CCSC)NC(=O)NCc1ccccn1,19,TTR inh HuH7=i;TTR act confirm=i
O=C(NC(=S)N1CCN(c2ccc(F)cc2)CC1)C12CC3CC(CC(C3)C1)C2,18,TTR inh HuH7=i;TTR act confirm=i
COc1ccc(OC)c(NC(=O)C(=O)NNC(=O)COc2ccc(Br)cc2C)c1,43.1,TTR inh HuH7=i;TTR act confirm=i
O=C(NC1CCCCC1)c1ccc([N+](=O)[O-])cc1,i,
O=C(Nc1ccc(F)cc1)OCc1cn(Cc2cccc(C(F)(F)F)c2)nn1,i,
Cc1nn(CC(=O)N(CC(C)C)C2CCS(=O)(=O)C2)c(C)c1[N+](=O)[O-] (stereo not given),13,TTR inh HuH7=i;TTR act confirm=i
COc1ccc(C(=O)NC(=S)Nc2cccnc2)cc1Cl,i,
CCCOc1ccc(N2C(=O)CC(NCC(=O)OCC)C2=O)cc1 (stereo not given),10.0,TTR inh HuH7=i;TTR act confirm=i
CSc1nnnn1-c1ccc(C)c(Cl)c1,i,
CCC(C)(C)n1nnnc1C(c1cc2cc(C)cc(C)c2[nH]c1=O)N1CCCC1 (stereo not given),i,
Cc1ccc(N2CCN(C(=O)c3cc(COc4c(C)cccc4C)on3)CC2)c(C)c1,i,
CC1=C(C(=O)N2CCOCC2)CC(CC(=O)NCCc2ccccn2)C(=O)N1CCC1=CCCCC1 (stereo not given),i,

# Bioassay records deposited in PubChem by The Scripps Research Institute Molecular Screening Center.
